The values below come from PubChem BioAssay (EPA / NIEHS).

Inconclusive results are not listed. Activity calls are given as the source filed them. How the source made its calls: active means hit-call score of the fitted dose curve at least 0.9, where 1 is the maximum; inconclusive means response in the unintended direction; inactive means score below 0.9.

The first assay in a line: ACEA_AR_antagonist_AUC_viability: ACEA Biosciences xCELLigence Real-Time Cell Analysis on Androgen Receptor Antagonism for Viability (AID 2283776).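 Further: 22Rv1 human prostate cancer cells growing on impedance electrode plates; hits lower the growth signal relative to DMSO meaning cytotoxicity.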 Put shortly: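 Impedance read-out (RT-CES): area under growth curve at 80 h post-dose, loss of signal scored vs DMSO baseline. 22Rv1 cells; 8-pt 1:4 series, top 100 uM final, ≤0.5% DMSO; biological duplicate.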
Turning to `O=C1CCCO1`, the call was inactive.

Regarding `C[N+](C)(C)CC1CO1` (centres undefined), the result was inactive.

With `O=[N+]([O-])c1ccc(Oc2ccc(Cl)cc2Cl)cc1`, the AC50 was 31.2 µM (active).

Consider `CCCCCCCCn1sccc1=O`, for which the AC50 is 18.4 µM (active).

For `Nc1ccc(Oc2ccc(N)cc2)cc1`, the result was inactive.

For `CCOc1cccc(C2(N3CCN(c4ccccc4)CC3)CCC(C)CC2)c1` (centres undefined), the molecule was called inactive.

Take `C1=Cc2cccc3cccc1c23`: the call was inactive.

`CC(C)COC(=O)c1ccccc1C(=O)OCC(C)C`: the AC50 is 74.8 µM (active).

`O=[N+]([O-])C(Br)(CO)CO`: the AC50 is 39 µM (active).

Turning to `Nc1ccc([N+](=O)[O-])cc1`, the AC50 was 16.8 µM (active).

With `CNC(=O)Oc1cccc2c1OC(C)(C)C2`, the call was inactive.

In the case of `O=C(Nc1ccccc1)c1ccccc1I`, the call was inactive.

Turning to `Brc1ccc(Oc2ccccc2)cc1`, the molecule was called inactive.

With `CS(=O)(=O)NC(=O)c1cc(Oc2ccc(C(F)(F)F)cc2Cl)ccc1[N+](=O)[O-]`, the result was inactive.

For the molecule `Clc1ccccc1Cl`, the call was inactive.

As to `O=C(Oc1ccc(Br)cc1)N1CCN2CCC1CC2`, the molecule was called inactive.

For the molecule `CCNS(=O)(=O)C(F)(F)C(F)(F)C(F)(F)C(F)(F)C(F)(F)C(F)(F)C(F)(F)C(F)(F)F`, the molecule was called inactive.

Take `OCCCBr`: the call was inactive.

`CC(O)CCO` (centres undefined): the result was inactive.

As to `ClC1=C(Cl)C2(Cl)C3C(Cl)C=CC3C1(Cl)C2(Cl)Cl` (centres undefined), the AC50 was 22 µM (active).

With `O=C(O)C1C2CCC(O2)C1C(=O)O` (centres undefined), the AC50 is 35.4 µM (active).

On to `c1ccc2c(c1)-c1cccc3cccc-2c13`, for which the AC50 is 8.92 µM (active).

As for `CC(C)(C)C(O)(CCc1ccc(Cl)cc1)Cn1cncn1` (centres undefined), the AC50 is 58.9 µM (active).

Turning to `COc1cc(C=O)cc2c1[C@H](COC(N)=O)[C@]1(OC(C)=O)ON2C[C@H]2[C@@H]1N2C(C)=O`, the AC50 is 0.00824 µM (active).

A further assay is described as follows: ACEA_ER_AUC_viability: ACEA Biosciences xCELLigence Real-Time Cell Analysis on Estrogen Receptor Agonism for Viability (AID 2283782).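 Further: hit means loss of impedance signal meaning reduced cell growth or viability.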 The essentials:
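Viability endpoint: reduced impedance area under the curve relative to DMSO, recorded by real-time electrode sensing over ~80 h of continuous exposure. Duplicate plates of T47D in hormone-depleted medium; eight concentrations, 1:4 dilutions, 100 uM maximum.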
As for `C[N+](C)(C)CC1CO1` (centres undefined), the result was inactive.

Consider `CCCCCCCCn1sccc1=O`, for which the AC50 is 11.8 µM (active).

Take `OCCCl`: the molecule was called inactive.

Regarding `CCOc1cccc(C2(N3CCN(c4ccccc4)CC3)CCC(C)CC2)c1` (centres undefined), the molecule was called inactive.

In the case of `C1=Cc2cccc3cccc1c23`, the molecule was classed as inactive.

On to `CC(C)COC(=O)c1ccccc1C(=O)OCC(C)C`, for which the outcome was inactive.

As for `O=[N+]([O-])C(Br)(CO)CO`, the AC50 is 32.7 µM (active).

On to `ClCCOCCCl`, for which the call was inactive.

As to `Nc1ccc([N+](=O)[O-])cc1`, the AC50 is 7.37 µM (active).

As to `CNC(=O)Oc1cccc2c1OC(C)(C)C2`, the molecule was classed as inactive.

For the molecule `O=C(Nc1ccccc1)c1ccccc1I`, the call was inactive.

For `Brc1ccc(Oc2ccccc2)cc1`, the molecule was called inactive.

In the case of `CS(=O)(=O)NC(=O)c1cc(Oc2ccc(C(F)(F)F)cc2Cl)ccc1[N+](=O)[O-]`, the call was inactive.

For `Clc1ccccc1Cl`, the molecule was called inactive.

On to `O=C(Oc1ccc(Br)cc1)N1CCN2CCC1CC2`, for which the result was inactive.

For `CC(O)CCO` (centres undefined), the molecule was called inactive.

As to `ClC1=C(Cl)C2(Cl)C3C(Cl)C=CC3C1(Cl)C2(Cl)Cl` (centres undefined), the AC50 was 50 µM (active).

As for `O=C(O)C1C2CCC(O2)C1C(=O)O` (centres undefined), the AC50 is 21.9 µM (active).

Take `c1ccc2c(c1)-c1cccc3cccc-2c13`: the molecule was classed as inactive.

Consider `CC(C)(C)C(O)(CCc1ccc(Cl)cc1)Cn1cncn1` (centres undefined), for which the AC50 is 69.2 µM (active).
